Rows were chosen to be rich in hits. Some 11% of all compounds tested hit in one or more screens of this group.
HPGD inh = inhibitors of human 15-hydroxyprostaglandin dehydrogenase (HPGD); AID 894; purified HPGD, NADH fluorescence kinetic, PGE2 substrate; P15428; 150,000 compounds, 4.3% hits; Potency, µM, without a hit: top-dose activity change, negative = inhibition, actives largely listed as inhibitors; also: potency is read from the fitted curve at half-maximal effect
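NADH formation kinetics: reaction with 30 uM PGE2 and 1 mM NAD+ (final), 20 nM enzyme, Tris-HCl pH 8 with Tween 20, after 15 min compound preincubation at room temperature. Fluorescence change, last versus first of five reads.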
ALDH1A1 block = blocks purified human ALDH1A1 activity; 220,000 compounds, 7.3% hits; Purified ALDH1A1, NADH fluorescence, propionaldehyde substrate; Potency, µM (top dose mostly 75.3 µM), for inactives: at the highest dose activity, negative = inhibition, hits mostly inhibitors; P00352;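 also: potency is read from the fitted curve at half-maximal effect; plate controls were no enzyme wells and a reference inhibitor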
Target sequence (P00352 whole entry, looked up): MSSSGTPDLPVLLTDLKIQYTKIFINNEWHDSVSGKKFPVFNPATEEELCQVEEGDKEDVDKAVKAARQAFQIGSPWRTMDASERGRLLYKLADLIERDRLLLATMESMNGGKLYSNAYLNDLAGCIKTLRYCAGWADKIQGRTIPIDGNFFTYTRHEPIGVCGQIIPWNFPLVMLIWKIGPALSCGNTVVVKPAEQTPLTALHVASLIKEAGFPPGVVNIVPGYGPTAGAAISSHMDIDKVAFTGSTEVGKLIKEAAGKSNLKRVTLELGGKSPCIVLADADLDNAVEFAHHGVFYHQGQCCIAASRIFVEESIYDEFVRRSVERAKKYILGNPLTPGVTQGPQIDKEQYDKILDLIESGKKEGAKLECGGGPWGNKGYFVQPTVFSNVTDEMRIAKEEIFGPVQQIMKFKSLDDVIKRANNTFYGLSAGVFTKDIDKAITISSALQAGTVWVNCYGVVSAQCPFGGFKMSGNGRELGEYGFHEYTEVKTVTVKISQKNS
PNC assembly inh = blocks assembly of the perinucleolar compartment | PC3M PTB-GFP, PNC prevalence imaging, 16 h; active compounds read low | activity change (PNC), negative = inhibition, % at 10 µM | 140,000 compounds, 3.1% hits | AID 2417;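 active = readout at or below -70, meaning at least 70% loss of cells showing the perinucleolar compartment, a nuclear body marking cancer cells; inconclusive = readout between -30 and a set limit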;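 also: plate controls were DMSO wells for no effect and camptothecin positive control wells for full effect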
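Read-out is percentage of cells bearing a perinucleolar compartment, from automated 20x imaging of fixed, Hoechst-stained PC3M PTB-GFP cells. Cells were seeded 4 h, then exposed 16 h to compound (23 nl of library stock) in duplicate plates.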
* = called active by the depositor; ? = inconclusive; nt = not tested or not shown; [ ] = dose if it differs, or a comment. Unless noted, calls follow the shape of the dose curve; as a rule, active = well fitted inhibition curve with a large enough effect (not every such curve was filed as active); inconclusive = small, poorly fitted or top-dose-only effect, or another doubt; inactive = no such curve, though single readings can be large or run the other way. Unless noted, % is scaled to controls: 0 for no effect and ±100 for the full control effect.

SMILES	HPGD inh	ALDH1A1 block	PNC assembly inh
O=C(NNC(=S)Nc1ccc(Cl)cc1)c1ccccc1OC(F)F	-14%	20µM*	18
Cc1c(-n2cc(C(=O)c3cc(F)ccc3O)cc(C#N)c2=O)c(=O)n(-c2ccccc2)n1C	nt	-4%	nt
COC(=O)C1CC(=O)c2ccsc2C1 (stereo unspecified)	-1%	5%	-109*
CC(C)(C)N1C(=O)[C@H]2[C@@H]3[C@H](O)[C@H](O)CC(=O)[C@H]3CC[C@H]2C1=O	nt	7%[13.5 µM]	nt
O=C(CSc1nc(C2CCCCC2)n(-c2ccccc2)n1)NCC(F)(F)F	1%	0%	83
COC(=O)c1ccc(NC(=O)C(=O)N2CCN(C(=S)Nc3ccc(C)cc3)CC2)cc1	-6%	2%	?
C=CCSc1nnc(NC(=O)CSc2nc3ccccc3[nH]2)s1	?	-6%	-6
Cc1cn([C@H]2C[C@H](N=[N+]=[N-])[C@H](CO)O2)c(=O)[nH]c1=O	-16%	4%[13.5 µM]	nt
O=C(C1=C(c2ccccc2)C(=O)c2ccccc2C1=O)c1ccccc1	-21%	?	-8
CSc1nc(-c2ccco2)cc(-c2ccccc2)c1C#N	?	?	-27
CCOC(=O)N1CCN(C(=O)c2ccc(CNS(=O)(=O)c3ccc(C)cc3)cc2)CC1	-5%	0%	?
O=C(O)/C=C/c1cccc(B(O)O)c1	-12%	6%	nt
Nc1nc(SCC(=O)N2N=C3/C(=C/c4ccco4)CCCC3C2c2ccco2)n[nH]1 (stereo unspecified)	-4%	?	?
COc1ccc(CCC(=O)c2c(O)cc(O[C@@H]3O[C@H](CO)[C@@H](O)[C@H](O)[C@H]3O[C@@H]3O[C@@H](C)[C@H](O)[C@@H](O)[C@H]3O)cc2O)cc1O	-3%	?	nt
C/C(Cc1ccccc1)=N\NC(=O)CNC(=O)c1ccc(Cl)cc1	nt	5%	nt
COc1ccc(S(=O)(=O)N2CCN(C(=O)c3c(C)nn(-c4ccccc4)c3Cl)CC2)cc1	-16%	32µM*	-8
CCOC(=O)CCC(=O)NNC(=O)COc1ccc(C(C)C)cc1Br	nt	-5%	nt
S=C(NCc1ccco1)Nc1ccc(Cl)cc1Cl	28µM*	-1%	33
O=C(Nc1ccc2nc(-c3ccc(Br)o3)[nH]c2c1)c1ccco1	-20%	-9%	-22
CC(C(=O)OCC(=O)Nc1ccc2c(c1)OCO2)N1C(=O)c2ccccc2C1=O (stereo unspecified)	-19%	7.1µM*	36
O=C(NCc1ccccc1)c1ccc(OC2CSC2)cc1	-18%	3%	?
Cc1ccccc1C(=O)NNC(=O)c1ccc(F)cc1	7%	-2%	-16
CCCCN(c1ccccc1)c1ncnc2nc[nH]c12	-11%	11µM*	18
CC(C)(C)NC(=S)NNC(=O)c1cccc(Br)c1	nt	11µM*	nt
C/C(N)=C(/C#N)C(=O)COC(=O)c1oc2ccccc2c1COC(C)C	nt	-2%	nt
SMILES	HPGD inh	ALDH1A1 block	PNC assembly inh
C/C(CCN1CCCc2nc(C)c(C)cc21)=N\O[C@@H](C)CN1CCCCc2nc(C)c(C)cc21	nt	0%[13.5 µM]	nt
Cc1cc(C)c(NC(=O)NC(=O)C(Cl)(Cl)Cl)c(C)c1	nt	0%	nt
Cc1cccc(NC(=O)CCN2C(=O)C3C4CCC(C4)C3C2=O)c1C (stereo unspecified)	-8%	-56%	18
CCC(=O)OCC(=O)Nc1cc([N+](=O)[O-])ccc1OC	nt	-2%	nt
COc1c(CC(=O)c2cc3c(cc2O)OC(C)(C)C(O)C3)ccc2c1C=CC(C)(C)O2 (stereo unspecified)	-24%	?	nt
O=C(CC1(O)C(=O)N(Cc2ccccc2Cl)c2ccccc21)c1ccco1 (stereo unspecified)	-1%	1.3µM*	?
S=c1[nH]nc(-c2ccccc2)n1/N=C/C=C/c1ccco1	11µM*	?	19
Cc1ccc(C(=O)NC(=O)OCCn2c(C)cnc2[N+](=O)[O-])cc1	nt	-1%	nt
O=C(/C=C/NNC(=O)c1ccccc1)c1ccc([N+](=O)[O-])cc1	nt	-4%	nt
CCCCNS(=O)(=O)c1ccc2nc(SCC(=O)c3ccccc3OC)[nH]c2c1	28µM*	?	-6
CCc1ccc(-n2c(Cc3ccccc3)n[nH]c2=S)cc1	nt	-13%	nt
Cc1cc(OC(C)C)c2c(-c3ccccc3)cc(=O)oc2c1	?	?	0
O=C(NC(=S)Nc1ccc(N2CCOCC2)c(Cl)c1)c1cccs1	nt	-88%	nt
O=C(/C=C/c1ccco1)NC(=S)Nc1ccc(Cl)cn1	-26%	10µM*	-13
COc1ccc(Cn2c(-c3ccc(C)cc3)c[n+]3ccccc23)cc1	-6%	-4%	-22
CC1CCCN(C(=S)SCC(=O)O)C1 (stereo unspecified)	-2%	7%	-25

Screens: PubChem, National Center for Advancing Translational Sciences (NCATS)
